According to article PMC5540273 (PLoS ONE, 2017):

Assays:
Settings in all cases: concentration: 1 μM, replicates: in singlicate; n = 1
PCTK2 = system: T1, PCTK2
T1 construct: gene CDK17

PCTK3 = system: T2, PCTK3
T2 construct: gene CDK18

PDGFRA = system: PDGFRA
PDGFRB = system: PDGFRB
PDPK1 = system: PDPK1
PFTAIRE2 = system: PFTAIRE2
PFTK1 = system: T3, PFTK1
T3 construct: gene CDK14

PHKG1 = system: PHKG1
PHKG2 = system: PHKG2
PIK3C2B = system: PIK3C2B
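Further: KINOMEscan kinase panel screen.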

Structure (SMILES) | %Inh (PCTK2) [%] | %Inh (PCTK3) [%] | %Inh (PDGFRA) [%] | %Inh (PDGFRB) [%] | %Inh (PDPK1) [%] | %Inh (PFTAIRE2) [%] | %Inh (PFTK1) [%] | %Inh (PHKG1) [%] | %Inh (PHKG2) [%] | %Inh (PIK3C2B) [%]
Cl.Cl.NC(CNC(=O)c1cc(Br)c(-c2ccnc3[nH]ccc23)s1)c1ccccc1 (centres unmarked) [GSK1322949] | 14 | 0 | 8 | 63 | 76 | 40 | 22 | 74 | 56 | 0
COc1cccc(CC(=O)N2CCc3cc(-c4cn(C)c5ncnc(N)c45)ccc32)c1 [GSK2608899] | 0 | 4 | 88 | 99.2 | 20 | 12 | 0 | 0 | 0 | 83
Cc1ccccc1CC(=O)N1CCc2cc(-c3cn(C)c4ncnc(N)c34)ccc21 [GSK2603346] | 0 | 3 | 64 | 99.4 | 67 | 5 | 3 | 0 | 0 | 77
COc1cc(Nc2ccnc3cc(-c4ccncc4)ccc23)cc(OC)c1OC.Cl [GW494610] | 0 | 0 | 73 | 97.2 | 0 | 12 | 0 | 15 | 0 | 0
Cc1cccc(Nc2nc(N[C@H]3CCCC[C@H]3N)ncc2C(N)=O)c1.Cl [GSK986310] | 17 | 24 | 12 | 80 | 3 | 24 | 29 | 33 | 44 | 0
Cl.N#CCc1ccc(Nc2nccc(Nc3ccc(Oc4ccccc4)cc3)n2)cc1 [GW639905] | 0 | 8 | 31 | 99.6 | 17 | 4 | 0 | 0 | 0 | 0
COc1cccc(NC(=O)NCCNc2ccnc(Nc3ccc(F)cc3)n2)c1 [GSK1379879] | 0 | 0 | 0 | 53 | 0 | 6 | 18 | 0 | 0 | 0
CN1CCN(Cc2ccc(NC(=O)Nc3ccc(N(C)c4ccnc(Nc5ccc(CS(C)(=O)=O)cc5)n4)cc3)cc2)CC1.Cl [GW827654] | 43 | 0 | 99.9 | 99.9 | 10 | 22 | 0 | 19 | 0 | 0
Cc1cccc(Nc2nc(NCCN)ncc2C(N)=O)c1 [GSK1292139] | 0 | 0 | 51 | 89 | 0 | 16 | 0 | 42 | 63 | 0
COc1ccc(C2=C(Nc3cccc(O)c3)C(=O)NC2=O)cc1 [SB-390766] | 0 | 16 | 0 | 26 | 0 | 4 | 13 | 0 | 21 | 0
CC(C)(C)c1ccc(C(=O)Nc2cn3cc(-n4ccnc4)ccc3n2)cc1 | 14 | 0 | 61 | 96.9 | 1 | 8 | 10 | 40 | 13 | 0
Cl.Cl.NCC(NC(=O)c1cc(-c2cccnc2)c(-c2ccnc3[nH]ccc23)s1)c1ccccc1 (centres unmarked) [GSK1323434] | 14 | 0 | 0 | 28 | 26 | 29 | 28 | 7 | 2 | 0
O=C(Nc1c(F)cccc1F)c1cc(C(=O)c2ccccc2F)c[nH]1 [GSK1326180] | 0 | 0 | 0 | 14 | 0 | 10 | 20 | 0 | 0 | 0
COc1cc(Nc2nccc(N3CCC(NC(=O)Nc4ccc5c(c4)OCO5)C3)n2)cc(OC)c1OC (centres unmarked) [GSK1379766] | 38 | 31 | 11 | 60 | 0 | 8 | 0 | 0 | 0 | 8
O=C(Nc1n[nH]c2nc(-c3cccc(O)c3)ccc12)C1CC1 [SB-711805] | 35 | 0 | 52 | 50 | 5 | 21 | 4 | 0 | 0 | 4
N#CC1(c2cccc(C(=O)Nc3cccc(Oc4ccc5nc(NC(=O)C6CC6)sc5n4)c3)c2)CC1 | 0 | 1 | 99.7 | 100 | 49 | 0 | 9 | 0 | 19 | 0

Structure (SMILES) | %Inh (PCTK2) [%] | %Inh (PCTK3) [%] | %Inh (PDGFRA) [%] | %Inh (PDGFRB) [%] | %Inh (PDPK1) [%] | %Inh (PFTAIRE2) [%] | %Inh (PFTK1) [%] | %Inh (PHKG1) [%] | %Inh (PHKG2) [%] | %Inh (PIK3C2B) [%]
COC(=O)Nc1nc2cc(Oc3ccc(NC(=O)Nc4cccc(SC)c4)cc3)ccc2[nH]1.Cl [GW697999] | 6 | 26 | 99.4 | 100 | 0 | 15 | 20 | 3 | 34 | 0
CN(c1ccc(F)c(NC(=O)c2cccc(OC(C)(C)C#N)c2Cl)c1)c1ccc2nc(NC(=O)C3CC3)sc2n1 | 0 | 0 | 97.8 | 100 | 36 | 11 | 0 | 7 | 0 | 15
Cc1ccc(O)cc1Nc1ccnc2ccc(C(C)(C)C)cc12 [GW856805] | 14 | 5 | 64 | 62 | 52 | 12 | 21 | 24 | 0 | 23
CS(=O)(=O)c1cccc(CNc2nc(Nc3ccc4c(c3)CCC(=O)N4)ncc2C(F)(F)F)c1 | 0 | 4 | 15 | 62 | 32 | 14 | 10 | 0 | 3 | 0
Cl.O=C(Nc1ccc(Oc2ccc3[nH]c(NC(=O)c4ccco4)nc3c2)cc1)Nc1cc(C(F)(F)F)ccc1F [GW683134] | 0 | 8 | 92.6 | 100 | 14 | 27 | 14 | 0 | 0 | 100
Cc1ccc(O)cc1Nc1ccnc2cc(-c3ccc(CN4CCCCC4)o3)ccc12 [GW557777] | 0 | 8 | 95.3 | 99.7 | 0 | 0 | 15 | 9 | 7 | 0
O=C(Nc1n[nH]c2cc(-c3cccs3)ccc12)C1CC1 [SB-731284] | 33 | 38 | 73 | 83 | 0 | 0 | 33 | 0 | 17 | 7
COc1cccc(-c2nc(-c3ccccc3)[nH]c2-c2ccncc2)c1 [SB-610250] | 0 | 14 | 0 | 0 | 0 | 14 | 16 | 0 | 0 | 0
COC(=O)Nc1nc2ccc(Oc3ccc(NC(=O)Nc4cc(C(F)(F)F)ccc4F)cc3)cc2[nH]1.Cl [GW654607] | 10 | 14 | 96.6 | 100 | 0 | 89 | 47 | 0 | 0 | 0
CNc1nccc(-c2ccc3c(N)n[nH]c3c2)n1 [GSK2206003] | 19 | 18 | 13 | 77 | 62 | 16 | 10 | 6 | 43 | 0
Nc1ncnc2scc(-c3ccc(NC(=O)Cc4cc(F)ccc4F)cc3)c12.O=C(O)C(F)(F)F [SB-731254-M] | 0 | 13 | 99.5 | 99.9 | 41 | 0 | 2 | 6 | 16 | 22
Cc1ccc(NC(=O)c2cccc(N3CCCCC3)c2)cc1-c1ccc(C(=O)NCC2CC2)cc1 [GSK1917008] | 0 | 26 | 34 | 98.7 | 5 | 28 | 33 | 0 | 0 | 0
COc1cccc(C2=C(Nc3cccc(O)c3)C(=O)NC2=O)c1 [SB-390771] | 0 | 6 | 0 | 20 | 0 | 14 | 22 | 0 | 0 | 0
CN(C)CCOc1ccc(-c2cc(-c3ccc(Cl)c(O)c3)c(-c3ccncc3)[nH]2)cc1.Cl.Cl [SB-684387] | 13 | 1 | 12 | 30 | 0 | 20 | 19 | 0 | 0 | 10
Cc1ccc(C)c(NC(=O)Nc2ccc(C)c(-c3ccc(C(=O)Nc4ccncc4)cc3)c2)c1 [GSK1398473] | 0 | 23 | 80 | 100 | 2 | 12 | 14 | 0 | 0 | 0
Cn1cc(-c2ccc3c(c2)CCN3C(=O)Cc2cc(F)cc(C(F)(F)F)c2)c2c(N)ncnc21 [GSK2635225] | 14 | 15 | 93 | 100 | 2 | 22 | 22 | 0 | 3 | 0
